# Test results from the supplement of paper PMC8728848.
# The full list was thinned out, with the strongest signals kept by preference.
# Key:
# Test in all cases: glycan array binding signal (z-score within array); higher = stronger binding
# [1] = system: GlcNAc(b1-2)Man(a1-3)[GlcNAc(b1-2)Man(a1-6)]Man(b1-4)GlcNAc(b1-4)GlcNAc; settings: glycan notation: IUPAC condensed, linker removed
# In short: (§1)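 The binding signal is a Z-score computed within each array and averaged over linkers. Arrays of the same protein sequence at different concentrations or buffers were also averaged together. Data originate from 3228 arrays in the Consortium for Functional Glycomics database, kept only where the protein sequence was available.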
# [2] = system: GlcNAc(b1-3)Gal(b1-4)GlcNAc; settings: glycan notation: IUPAC condensed, linker removed
# In short: as §1
# [3] = system: GlcNAc(b1-3)Gal; settings: glycan notation: IUPAC condensed, linker removed
# In short: as §1
# [4] = system: GlcNAc(b1-2)Man(a1-3)[GlcNAc(b1-4)][GlcNAc(b1-2)Man(a1-6)]Man(b1-4)GlcNAc(b1-4)GlcNAc; settings: glycan notation: IUPAC condensed, linker removed
# In short: as §1
# [5] = system: GlcNAc(b1-3)Gal(b1-4)GlcNAc(b1-3)Gal(b1-4)GlcNAc(b1-2)[GlcNAc(b1-3)Gal(b1-4)GlcNAc(b1-3)Gal(b1-4)GlcNAc(b1-6)]Man(a1-6)[GlcNAc(b1-3)Gal(b1-4)GlcNAc(b1-3)Gal(b1-4)GlcNAc(b1-2)Man(a1-3)]Man(b1-4)GlcNAc(b1-4)[Fuc(a1-6)]GlcNAc; settings: glycan notation: IUPAC condensed, linker removed
# In short: as §1
# [6] = system: GlcNAc(b1-2)Gal(b1-3)GalNAc; settings: glycan notation: IUPAC condensed, linker removed
# In short: as §1
# [7] = system: GlcNAc(b1-3)Gal(b1-4)Glc; settings: glycan notation: IUPAC condensed, linker removed
# In short: as §1
# [8] = system: GlcNAc(b1-3)Gal(b1-4)GlcNAc(b1-3)Gal(b1-4)GlcNAc; settings: glycan notation: IUPAC condensed, linker removed
# In short: as §1
# [9] = system: GlcNAc(b1-2)Man(a1-3)[GlcNAc(b1-4)][GlcNAc(b1-2)Man(a1-6)]Man(b1-4)GlcNAc(b1-4)[Fuc(a1-6)]GlcNAc; settings: glycan notation: IUPAC condensed, linker removed
# In short: as §1
# [10] = system: GlcNAc(b1-2)[GlcNAc(b1-4)]Man(a1-3)[GlcNAc(b1-4)][GlcNAc(b1-2)Man(a1-6)]Man(b1-4)GlcNAc(b1-4)GlcNAc; settings: glycan notation: IUPAC condensed, linker removed; mutation: R125K
# In short: as §1
# [11] = system: GlcNAc(b1-2)[GlcNAc(b1-6)]Man(a1-6)[GlcNAc(b1-2)Man(a1-3)][GlcNAc(b1-4)]Man(b1-4)GlcNAc(b1-4)GlcNAc; settings: glycan notation: IUPAC condensed, linker removed
# In short: as §1
# [12] = system: GlcNAc(b1-2)[GlcNAc(b1-6)]Man(a1-6)[GlcNAc(b1-4)][GlcNAc(b1-2)Man(a1-3)]Man(b1-4)GlcNAc(b1-4)GlcNAc; settings: glycan notation: IUPAC condensed, linker removed; mutation: R125K
# In short: as §1
# [13] = system: GlcNAc(b1-3)Gal(b1-4)GlcNAc(b1-3)Gal(b1-4)GlcNAc(b1-3)Gal(b1-4)GlcNAc(b1-2)Man(a1-3)[GlcNAc(b1-3)Gal(b1-4)GlcNAc(b1-3)Gal(b1-4)GlcNAc(b1-3)Gal(b1-4)GlcNAc(b1-2)Man(a1-6)]Man(b1-4)GlcNAc(b1-4)[Fuc(a1-6)]GlcNAc; settings: glycan notation: IUPAC condensed, linker removed
# In short: as §1
# [14] = system: GlcNAc(b1-3)Gal(b1-4)GlcNAc(b1-3)Gal(b1-4)GlcNAc(b1-3)Gal(b1-4)GlcNAc(b1-3)Gal(b1-4)GlcNAc(b1-2)Man(a1-3)[GlcNAc(b1-3)Gal(b1-4)GlcNAc(b1-3)Gal(b1-4)GlcNAc(b1-3)Gal(b1-4)GlcNAc(b1-3)Gal(b1-4)GlcNAc(b1-2)Man(a1-6)]Man(b1-4)GlcNAc(b1-4)GlcNAc; settings: glycan notation: IUPAC condensed, linker removed; mutation: R125K
# In short: as §1
# [15] = system: GlcNAc(a1-6)Gal(b1-4)GlcNAc; settings: glycan notation: IUPAC condensed, linker removed; mutation: D138V, E140I
# In short: as §1
# [16] = system: GlcNAc(b1-3)Gal(b1-4)GlcNAc(b1-2)[GlcNAc(b1-3)Gal(b1-4)GlcNAc(b1-6)]Man(a1-6)[GlcNAc(b1-3)Gal(b1-4)GlcNAc(b1-2)Man(a1-3)]Man(b1-4)GlcNAc(b1-4)GlcNAc; settings: glycan notation: IUPAC condensed, linker removed
# In short: as §1
# [17] = system: GlcNAc(b1-3)Gal(b1-4)GlcNAc(b1-3)Gal(b1-4)GlcNAc(b1-2)Man(a1-3)[GlcNAc(b1-3)Gal(b1-4)GlcNAc(b1-3)Gal(b1-4)GlcNAc(b1-2)Man(a1-6)]Man(b1-4)GlcNAc(b1-4)[Fuc(a1-6)]GlcNAc; settings: glycan notation: IUPAC condensed, linker removed
# In short: as §1
# [18] = system: GlcNAc(b1-3)Gal(b1-4)GlcNAc(b1-3)Gal(b1-4)GlcNAc(b1-3)Gal(b1-4)GlcNAc(b1-2)Man(a1-3)[GlcNAc(b1-3)Gal(b1-4)GlcNAc(b1-3)Gal(b1-4)GlcNAc(b1-3)Gal(b1-4)GlcNAc(b1-2)Man(a1-6)]Man(b1-4)GlcNAc(b1-4)GlcNAc; settings: glycan notation: IUPAC condensed, linker removed
# In short: as §1
# [19] = system: GlcNAc(b1-3)Gal(b1-4)GlcNAc(b1-3)Gal(b1-4)GlcNAc(b1-3)Gal(b1-4)GlcNAc(b1-2)[GlcNAc(b1-3)Gal(b1-4)GlcNAc(b1-3)Gal(b1-4)GlcNAc(b1-3)Gal(b1-4)GlcNAc(b1-6)]Man(a1-6)[GlcNAc(b1-3)Gal(b1-4)GlcNAc(b1-3)Gal(b1-4)GlcNAc(b1-3)Gal(b1-4)GlcNAc(b1-2)Man(a1-3)]Man(b1-4)GlcNAc(b1-4)[Fuc(a1-6)]GlcNAc; settings: glycan notation: IUPAC condensed, linker removed
# In short: as §1
# [20] = system: GlcNAc(b1-2)Man(a1-3)[GlcNAc(b1-2)Man(a1-6)]Man(b1-4)GlcNAc(b1-4)[Fuc(a1-6)]GlcNAc; settings: glycan notation: IUPAC condensed, linker removed
# In short: as §1
# Sequence of Neurocan (Homo sapiens), O14594 (O14594 other isoform, or with tags, fused parts or gaps): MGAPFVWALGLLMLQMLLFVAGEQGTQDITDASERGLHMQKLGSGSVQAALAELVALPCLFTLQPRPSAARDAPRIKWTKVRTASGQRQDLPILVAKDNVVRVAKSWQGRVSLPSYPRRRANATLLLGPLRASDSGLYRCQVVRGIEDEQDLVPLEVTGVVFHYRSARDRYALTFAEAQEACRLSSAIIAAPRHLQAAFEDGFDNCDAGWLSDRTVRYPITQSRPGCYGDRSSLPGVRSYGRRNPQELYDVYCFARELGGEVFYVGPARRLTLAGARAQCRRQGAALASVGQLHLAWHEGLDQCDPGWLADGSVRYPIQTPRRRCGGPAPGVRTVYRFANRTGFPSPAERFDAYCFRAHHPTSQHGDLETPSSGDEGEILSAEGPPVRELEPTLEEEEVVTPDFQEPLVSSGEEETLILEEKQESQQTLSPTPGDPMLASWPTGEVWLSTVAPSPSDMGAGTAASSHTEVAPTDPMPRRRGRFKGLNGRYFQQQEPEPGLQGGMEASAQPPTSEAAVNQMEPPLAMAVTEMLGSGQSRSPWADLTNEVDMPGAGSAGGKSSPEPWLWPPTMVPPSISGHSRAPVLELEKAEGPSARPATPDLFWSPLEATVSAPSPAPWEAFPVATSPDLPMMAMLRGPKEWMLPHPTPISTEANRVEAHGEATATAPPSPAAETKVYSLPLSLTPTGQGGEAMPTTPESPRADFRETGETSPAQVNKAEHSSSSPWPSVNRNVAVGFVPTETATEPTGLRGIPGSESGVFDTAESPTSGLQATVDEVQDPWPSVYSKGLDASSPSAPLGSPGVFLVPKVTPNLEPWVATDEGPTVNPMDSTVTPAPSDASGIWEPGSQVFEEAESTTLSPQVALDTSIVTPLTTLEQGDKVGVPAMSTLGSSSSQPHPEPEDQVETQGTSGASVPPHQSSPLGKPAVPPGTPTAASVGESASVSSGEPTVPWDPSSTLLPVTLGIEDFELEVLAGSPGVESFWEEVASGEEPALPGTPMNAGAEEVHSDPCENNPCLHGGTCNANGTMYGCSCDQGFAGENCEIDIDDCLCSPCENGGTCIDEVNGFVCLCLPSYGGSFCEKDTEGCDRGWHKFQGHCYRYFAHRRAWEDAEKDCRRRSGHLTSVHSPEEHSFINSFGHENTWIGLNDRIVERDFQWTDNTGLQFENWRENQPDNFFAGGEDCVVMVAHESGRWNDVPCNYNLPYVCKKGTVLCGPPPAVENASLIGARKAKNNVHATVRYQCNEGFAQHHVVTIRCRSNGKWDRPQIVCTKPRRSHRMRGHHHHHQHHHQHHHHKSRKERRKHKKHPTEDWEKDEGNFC
# Sequence of PILRb (Mus musculus), Q2YSF2 (Q2YSF2 entry or part of it): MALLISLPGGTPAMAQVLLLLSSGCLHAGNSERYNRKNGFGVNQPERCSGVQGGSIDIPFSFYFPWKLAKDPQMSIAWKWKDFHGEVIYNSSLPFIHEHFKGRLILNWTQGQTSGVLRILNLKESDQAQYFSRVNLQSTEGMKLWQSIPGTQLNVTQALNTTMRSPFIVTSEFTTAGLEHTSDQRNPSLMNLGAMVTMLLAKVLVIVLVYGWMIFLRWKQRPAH
# Sequence of Avaren (Actinomycete K97) (chain, as listed by the source): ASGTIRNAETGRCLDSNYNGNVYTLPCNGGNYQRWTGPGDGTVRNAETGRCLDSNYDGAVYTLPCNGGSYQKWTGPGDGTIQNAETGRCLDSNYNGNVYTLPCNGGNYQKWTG
# Sequence of Regenerating Gene IV (Homo sapiens), Q9BYZ8 (Q9BYZ8 whole entry, looked up): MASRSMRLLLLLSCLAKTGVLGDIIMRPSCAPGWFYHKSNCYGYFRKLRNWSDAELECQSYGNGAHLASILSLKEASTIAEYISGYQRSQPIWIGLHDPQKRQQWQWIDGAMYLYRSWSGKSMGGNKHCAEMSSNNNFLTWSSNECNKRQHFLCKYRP
# Sequence of C3b (Homo sapiens), P01024 (P01024 23-667): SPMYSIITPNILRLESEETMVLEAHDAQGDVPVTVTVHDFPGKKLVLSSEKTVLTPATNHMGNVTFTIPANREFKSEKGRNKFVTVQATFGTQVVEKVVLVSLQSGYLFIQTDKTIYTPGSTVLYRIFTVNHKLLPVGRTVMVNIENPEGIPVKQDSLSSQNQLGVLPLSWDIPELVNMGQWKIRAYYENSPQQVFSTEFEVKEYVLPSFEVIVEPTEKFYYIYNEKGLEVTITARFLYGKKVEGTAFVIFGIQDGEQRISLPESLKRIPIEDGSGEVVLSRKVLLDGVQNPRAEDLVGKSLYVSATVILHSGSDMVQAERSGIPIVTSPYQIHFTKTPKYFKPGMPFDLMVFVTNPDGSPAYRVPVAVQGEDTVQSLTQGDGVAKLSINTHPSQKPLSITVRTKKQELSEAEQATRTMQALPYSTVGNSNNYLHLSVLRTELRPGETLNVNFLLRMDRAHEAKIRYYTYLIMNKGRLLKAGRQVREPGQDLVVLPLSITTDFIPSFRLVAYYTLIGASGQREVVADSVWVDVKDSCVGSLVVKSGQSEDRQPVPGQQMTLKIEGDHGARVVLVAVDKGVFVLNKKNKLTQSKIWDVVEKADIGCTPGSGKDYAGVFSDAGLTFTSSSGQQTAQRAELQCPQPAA
# Sequence of 6RG (Lolium perenne) (chain, as listed by the source): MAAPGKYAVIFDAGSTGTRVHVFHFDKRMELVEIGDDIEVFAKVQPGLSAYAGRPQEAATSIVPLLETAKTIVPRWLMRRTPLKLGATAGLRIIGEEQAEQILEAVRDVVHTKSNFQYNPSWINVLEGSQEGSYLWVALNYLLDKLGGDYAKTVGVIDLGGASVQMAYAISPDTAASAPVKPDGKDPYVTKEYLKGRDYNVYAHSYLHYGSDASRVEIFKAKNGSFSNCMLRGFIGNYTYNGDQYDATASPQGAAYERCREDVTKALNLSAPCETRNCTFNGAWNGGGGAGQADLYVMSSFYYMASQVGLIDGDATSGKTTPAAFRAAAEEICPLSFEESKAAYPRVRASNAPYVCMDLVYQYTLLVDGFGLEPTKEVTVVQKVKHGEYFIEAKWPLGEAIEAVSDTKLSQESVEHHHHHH
# Sequence of wLAT-1A (Homo sapiens), Q01650 (Q01650 whole entry): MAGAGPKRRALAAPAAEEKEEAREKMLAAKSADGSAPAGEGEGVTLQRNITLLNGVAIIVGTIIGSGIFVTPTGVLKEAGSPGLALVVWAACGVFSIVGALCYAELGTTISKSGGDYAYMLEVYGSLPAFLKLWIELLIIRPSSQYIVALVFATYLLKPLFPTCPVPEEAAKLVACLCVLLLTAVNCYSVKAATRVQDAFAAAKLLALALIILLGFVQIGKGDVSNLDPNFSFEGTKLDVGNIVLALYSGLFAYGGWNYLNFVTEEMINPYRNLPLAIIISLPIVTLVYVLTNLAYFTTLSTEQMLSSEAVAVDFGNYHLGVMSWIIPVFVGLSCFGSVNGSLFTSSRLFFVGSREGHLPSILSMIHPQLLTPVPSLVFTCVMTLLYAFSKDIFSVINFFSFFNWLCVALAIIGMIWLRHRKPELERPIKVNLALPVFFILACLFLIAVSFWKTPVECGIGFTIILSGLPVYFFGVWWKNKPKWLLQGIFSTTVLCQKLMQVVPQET
# Sequence of CHT (Homo sapiens) (chain, as listed by the source): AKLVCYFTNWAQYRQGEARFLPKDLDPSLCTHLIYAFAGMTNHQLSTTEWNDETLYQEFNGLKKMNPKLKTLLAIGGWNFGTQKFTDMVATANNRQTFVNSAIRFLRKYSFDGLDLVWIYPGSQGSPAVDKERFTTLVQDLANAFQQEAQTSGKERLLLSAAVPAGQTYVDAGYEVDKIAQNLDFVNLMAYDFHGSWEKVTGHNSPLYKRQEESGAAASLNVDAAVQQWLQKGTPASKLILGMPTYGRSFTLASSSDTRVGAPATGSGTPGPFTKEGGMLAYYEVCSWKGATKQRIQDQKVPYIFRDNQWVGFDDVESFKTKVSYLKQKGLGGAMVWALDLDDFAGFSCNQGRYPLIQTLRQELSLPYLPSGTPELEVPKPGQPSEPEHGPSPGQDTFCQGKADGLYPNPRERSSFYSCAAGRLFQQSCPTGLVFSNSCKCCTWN
# Sequence of SRLC (Mus musculus), Q8VIF6 (Q8VIF6 other isoform, or with tags, fused parts or gaps): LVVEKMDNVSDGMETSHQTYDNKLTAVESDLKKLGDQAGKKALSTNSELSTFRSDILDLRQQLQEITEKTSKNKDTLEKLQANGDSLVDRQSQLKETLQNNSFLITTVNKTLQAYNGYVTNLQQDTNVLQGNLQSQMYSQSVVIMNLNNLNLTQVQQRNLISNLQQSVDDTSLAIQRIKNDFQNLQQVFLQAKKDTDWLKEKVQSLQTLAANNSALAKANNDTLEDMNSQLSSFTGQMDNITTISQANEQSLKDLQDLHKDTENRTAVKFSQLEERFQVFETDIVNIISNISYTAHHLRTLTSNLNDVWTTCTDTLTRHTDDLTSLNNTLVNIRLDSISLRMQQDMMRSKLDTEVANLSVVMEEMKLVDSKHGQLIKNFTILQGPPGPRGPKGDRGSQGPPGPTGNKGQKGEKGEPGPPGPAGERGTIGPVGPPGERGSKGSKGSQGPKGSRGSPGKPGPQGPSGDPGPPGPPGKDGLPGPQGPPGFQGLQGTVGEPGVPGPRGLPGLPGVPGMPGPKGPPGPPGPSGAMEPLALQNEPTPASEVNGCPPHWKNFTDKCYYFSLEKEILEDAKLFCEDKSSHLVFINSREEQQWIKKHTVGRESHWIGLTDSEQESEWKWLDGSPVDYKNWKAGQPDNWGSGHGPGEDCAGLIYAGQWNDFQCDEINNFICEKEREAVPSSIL
substance,measurement,setting,value
"Neurocan (Homo sapiens), O14594",glycan array binding signal (z-score),[1],-0.834
same,glycan array binding signal (z-score),[2],-1.33
same,glycan array binding signal (z-score),[3],-0.097
Avaren (Actinomycete K97),glycan array binding signal (z-score),[4],-0.134
same,glycan array binding signal (z-score),[5],-0.046
"C3b (Homo sapiens), P01024",glycan array binding signal (z-score),[6],-0.291
"wLAT-1A (Homo sapiens), Q01650",glycan array binding signal (z-score),[7],-0.411
"Regenerating Gene IV (Homo sapiens), Q9BYZ8",glycan array binding signal (z-score),[3],-0.345
"SRLC (Mus musculus), Q8VIF6",glycan array binding signal (z-score),[8],-0.205
6RG (Lolium perenne),glycan array binding signal (z-score),[8],-0.272
"Siglec-8 (Homo sapiens), Q9NYZ4",glycan array binding signal (z-score),[1],-0.041
same,glycan array binding signal (z-score),[9],0.376
same,glycan array binding signal (z-score),[10],5.14
same,glycan array binding signal (z-score),[11],-0.061
same,glycan array binding signal (z-score),[12],-0.415
same,glycan array binding signal (z-score),[5],0.434
same,glycan array binding signal (z-score),[13],0.693
same,glycan array binding signal (z-score),[14],-0.017
CHT (Homo sapiens),glycan array binding signal (z-score),[15],-0.177
MpAFP RI GFP (Marinomonas primoryensis),glycan array binding signal (z-score),[16],5.77
same,glycan array binding signal (z-score),[17],2.86
same,glycan array binding signal (z-score),[5],1.29
same,glycan array binding signal (z-score),[18],4.26
same,glycan array binding signal (z-score),[19],1.39
"PILRb (Mus musculus), Q2YSF2",glycan array binding signal (z-score),[20],0.569
same,glycan array binding signal (z-score),[2],-0.214
